The list is not random: actives were taken first. Their share in the collection is about 2.4%.
D2 PAM-1: positive allosteric modulators of human D2 dopamine receptor; P14416; DiscoveRx D2 beta-arrestin cells, luminescence, 90 min; 100% = 57 uM dopamine signal; potentiation, % (test concentration not listed); actives 0.23% (n = 360,000); in the data active = potentiation above about 50%
Target sequence (P14416 whole entry, looked up): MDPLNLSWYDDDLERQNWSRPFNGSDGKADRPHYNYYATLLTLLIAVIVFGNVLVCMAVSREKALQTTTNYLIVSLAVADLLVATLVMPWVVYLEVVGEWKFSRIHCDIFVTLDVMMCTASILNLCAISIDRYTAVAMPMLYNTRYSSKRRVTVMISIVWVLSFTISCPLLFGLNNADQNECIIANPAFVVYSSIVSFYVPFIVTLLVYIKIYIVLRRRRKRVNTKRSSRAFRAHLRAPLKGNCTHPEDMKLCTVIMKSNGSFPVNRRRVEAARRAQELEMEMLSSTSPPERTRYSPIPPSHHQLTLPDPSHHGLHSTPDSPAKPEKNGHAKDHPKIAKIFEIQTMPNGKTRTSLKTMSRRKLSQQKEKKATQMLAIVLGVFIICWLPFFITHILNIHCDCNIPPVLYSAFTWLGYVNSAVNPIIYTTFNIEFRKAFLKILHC
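PathHunter beta-arrestin assay in DiscoveRx D2 cells. Compounds were added with an EC20 of dopamine (50 nM final) for 90 min at 37 deg C. Luminescence was read 1 h after detection reagent, with 57 uM dopamine as the EC100 control.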
D2 PAM-2: positive allosteric modulators of human D2 dopamine receptor. HEK293 T-REx D2, calcium flux, EC20 dopamine potentiation. potentiation, % at 10 µM. actives 0.34% (n = 340,000). AID 485347;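 active = potentiation over 3 SD above the plate norm, cut at about 30% in these data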; note: 0% is about no effect
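Tetracycline-induced HEK293 T-REx cells force-coupled to calcium signalling expressed D2; compounds were pin-added after a 10 s baseline, read kinetically 180 s, then an EC20 dopamine challenge followed with a further 180 s calcium read.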
D2 antag: antagonists of human D2 dopamine receptor; actives 2% (n = 340,000); HEK293 TREx D2 cells, calcium flux, dopamine EC80; inhibition, % at 10 µM; P14416; in the data active = inhibition above about 30%; inactive = below that, where a call was filed; note: 0% is about no effect
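In this primary screen, negative modulation is detected by tracking calcium flux after an EC80 dopamine challenge in inducible HEK293 T-REx D2 cells preexposed to test compound for 180 s.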
D2 ag-1: agonists of human D2 dopamine receptor (beta-arrestin); DiscoveRx PathHunter D2 beta-arrestin, luminescence, 90 min; 100% = 57 uM dopamine signal; activation, % (concentration not given with the values); actives 0.084% (n = 360,000); AID 624465; in the data active = activation above about 40%
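DiscoveRx PathHunter D2 beta-arrestin cells (2,100/well) attached overnight, then compound-stimulated 90 min at 37 C in HBSS/10 mM HEPES/0.1% Tween-20 buffer; beta-galactosidase complementation read by luminescence after 1 h at ambient temperature. Dopamine 57 uM final (EC100) as control.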
D2 ag-2: agonists of human D2 dopamine receptor | HEK293 T-REx D2 cells, calcium flux agonist mode | activation, % at 2 µM | actives 0.53% (n = 340,000);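 active = activation over 3 SD above normal in the single-dose calcium agonist read, cut at about 30% in these data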; note: 0% is about no effect
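Agonism is scored from calcium flux in a force-coupled, inducible HEK293 cell line expressing D2, read kinetically for 180 s after compound addition against dopamine controls.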
Starred values were filed as active, the others as inactive.

Results for Cc1nnc2c(N3CCN(c4ccc(F)cc4)CC3)nc3ccc(C(=O)c4ccccc4)cc3n12 ?
D2 PAM-2: -2; D2 ag-2: -1

How did CCOc1ccc(Cn2c3ccc(OC)cc3c3nc4ccccc4nc32)cc1 do in these assays?
D2 PAM-1: 9; D2 PAM-2: 3; D2 antag: 5; D2 ag-1: 1; D2 ag-2: 2

How did O=C(CCN1CCN(C/C=C/c2ccccc2)CC1)Nc1ccccc1F do in these assays?
D2 PAM-1: -15; D2 PAM-2: -2; D2 antag: -15; D2 ag-1: 3; D2 ag-2: 3

How did COc1ccc(NC(=O)NNC(=O)CCc2ccc(O)c(O)c2)cc1OC do in these assays?
D2 PAM-1: 2; D2 PAM-2: -9; D2 antag: -8; D2 ag-1: 9; D2 ag-2: 39*

How did O=C(O)c1cccc(NC2=C(Cl)C(=O)c3ccccc3C2=O)c1 do in these assays?
D2 PAM-1: 1; D2 PAM-2: -3; D2 ag-1: 41*

What do the screens show for `Cc1c(N=c2scc(-c3ccccc3)n2CCO)c(=O)n(-c2ccccc2)n1C`?
D2 PAM-1: -5; D2 PAM-2: -4; D2 antag: 1; D2 ag-1: 0; D2 ag-2: 24

How did C/C(=N\NC(=S)NCC(C)(C)C)c1cc(F)cc(F)c1O do in these assays?
D2 PAM-1: -15; D2 PAM-2: -17; D2 antag: 37*; D2 ag-1: 3; D2 ag-2: 2

How did O=C(CS(=O)(=O)c1cccc2nsnc12)N1CCN(c2ccccc2F)CC1 do in these assays?
D2 PAM-2: 11

Results for O=C(Nc1ccc(O)cc1C(=O)O)c1ccc(NC(=O)c2ccco2)cc1 ?
D2 PAM-1: 19; D2 PAM-2: 29; D2 antag: 46*; D2 ag-1: 5; D2 ag-2: 1

Results for COc1cccc(NC(=S)N2CCN(c3ccccn3)CC2)c1 ?
D2 PAM-1: 4; D2 PAM-2: -9; D2 antag: -8; D2 ag-1: inconclusive; D2 ag-2: 32*

Results for CSc1ccc(CCNC(=O)c2csc3c2CCCCC3)cc1 ?
D2 PAM-2: -3; D2 ag-2: 0

How did CC(SC1=Nc2ccccc2C2CC=NN12)C(=O)NC1(C#N)CCCCC1 (centres undefined) do in these assays?
D2 PAM-1: -27; D2 PAM-2: -29; D2 antag: 5; D2 ag-1: -9; D2 ag-2: 44*

What do the screens show for `O=c1n(Cc2ccccc2)c(O)c2n1Cc1ccccc1N=C2c1ccc(C(F)(F)F)cc1`?
D2 PAM-1: -3; D2 ag-1: -2

What do the screens show for `O=C(NCc1cccs1)C(=O)NCC(c1ccco1)N1CCN(c2ccccc2)CC1` (centres undefined)?
D2 PAM-1: -12; D2 PAM-2: -9; D2 antag: 3; D2 ag-1: 10; D2 ag-2: 11

What do the screens show for `CC(C)N=c1scc(-c2ccco2)n1/N=C/c1ccc(O)c(O)c1`?
D2 PAM-1: 15; D2 PAM-2: -3; D2 antag: 3; D2 ag-1: 9; D2 ag-2: 3

How did CC(=O)N1CCc2c(sc3c2c(=O)n(-c2ccc(C)cc2)c(=O)n3Cc2ccccc2C)C1 do in these assays?
D2 PAM-2: 1; D2 ag-2: 0

Results for O=C(NC1CCN(Cc2ccccc2)CC1)C(NS(=O)(=O)c1cccc2nsnc12)c1ccccc1 (centres undefined) ?
D2 PAM-1: -11; D2 PAM-2: -18; D2 antag: 35*; D2 ag-1: 0; D2 ag-2: -1

What do the screens show for `CCOCCCNC(=O)C(=O)Nc1c2c(nn1-c1ccc(OC)cc1)CSC2`?
D2 PAM-2: -4; D2 ag-2: 1

Results for CCOc1ccc(CN(C)CC(=O)Nc2ccc3c(c2)CCC3)cc1OC ?
D2 PAM-1: -9; D2 PAM-2: -2; D2 antag: 30*; D2 ag-1: -1; D2 ag-2: 2

What do the screens show for `COc1cc2[nH]c(-c3ccc(C)cc3)cc(=O)c2cc1OC`?
D2 PAM-1: -31; D2 PAM-2: -20; D2 antag: 84*; D2 ag-1: 1; D2 ag-2: -1

What do the screens show for `COCCN1Cc2cccc(C(=O)Nc3ccc(C)cc3)c2C1=O`?
D2 PAM-1: 0; D2 PAM-2: 4; D2 antag: 41*; D2 ag-1: 2; D2 ag-2: 1

How did CN(Cc1ccccc1)C(=O)CCN1C(=O)c2cccc([N+](=O)[O-])c2C1=O do in these assays?
D2 PAM-1: -4; D2 ag-1: 3

What do the screens show for `Cc1ccc(C(C)C)c(OCCN2CCc3ccccc3C2)c1`?
D2 PAM-1: -27; D2 PAM-2: -15; D2 antag: -15; D2 ag-1: -1; D2 ag-2: -1

Results for Cc1occc1C(=O)NNC(=O)c1nn(C)c(=O)c2ccccc12 ?
D2 PAM-1: 0; D2 PAM-2: 31*; D2 antag: -13; D2 ag-1: -2; D2 ag-2: 0

What do the screens show for `O=C(Nc1ncc(S(=O)(=O)c2ccc([N+](=O)[O-])cc2)s1)c1cccc2ccccc12`?
D2 PAM-1: 62*; D2 PAM-2: -3; D2 antag: 9; D2 ag-1: -2; D2 ag-2: 26

Results for Cc1ccc(S(=O)(=O)N2CCN(C(=O)COC(=O)c3cc([N+](=O)[O-])ccc3NCCO)CC2)c(C)c1 ?
D2 PAM-1: -9; D2 ag-1: -1

Results for CCC1CCCN1Cn1cnc2c([nH]c3ccccc32)c1=O (centres undefined) ?
D2 PAM-1: -12; D2 PAM-2: 1; D2 antag: -8; D2 ag-1: -2; D2 ag-2: -1

How did C=CCc1cccc(C=Nc2cc(Br)ccc2O)c1O do in these assays?
D2 PAM-1: 72*; D2 PAM-2: -2; D2 antag: 3; D2 ag-1: inconclusive; D2 ag-2: 1

How did CNC(=O)c1ccccc1NC(=O)c1ccco1 do in these assays?
D2 PAM-1: 8; D2 PAM-2: 34*; D2 antag: -3; D2 ag-1: -4; D2 ag-2: -1

Results for c1nc(NCC2(N3CCOCC3)CCCCC2)c2ccsc2n1 ?
D2 PAM-1: -8; D2 PAM-2: 38*; D2 antag: -3; D2 ag-1: -1; D2 ag-2: -2

Results for CC(=O)Nc1ccc(OC(=O)c2ccc(Br)c([N+](=O)[O-])c2)cc1 ?
D2 PAM-1: -8; D2 PAM-2: 0; D2 antag: 30*; D2 ag-1: -2; D2 ag-2: 0

What do the screens show for `CCOC(=O)c1ccc(NC(=S)N(CCCN2CCCC2)Cc2cccs2)cc1`?
D2 PAM-1: -25; D2 PAM-2: -16; D2 antag: 9; D2 ag-1: -5; D2 ag-2: 4

Source: PubChem BioAssay
